# From PubChem BioAssay
# This is a sample that favours compounds with a hit; in the whole collection about 1.3% have one here.
# MEX-5 binding = C. elegans MEX-5 TCR-2 RNA binding activity; MEX-5/FITC-TCR2 RNA binding, fluorescence polarization; hits give low values; activity score (negative = inhibition of binding), % at 10 µM; AID 1832; actives 0.38% (n = 300,000); Q9XUB2;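 active = inhibition past about -25% in most replicates, and total fluorescence under double the plate's negative control median, limit read from the data; inconclusive = replicates evenly split on the limit, or fluorescence at least double controls; inactive = too little inhibition in most replicates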
# Target sequence (Q9XUB2 whole entry, looked up): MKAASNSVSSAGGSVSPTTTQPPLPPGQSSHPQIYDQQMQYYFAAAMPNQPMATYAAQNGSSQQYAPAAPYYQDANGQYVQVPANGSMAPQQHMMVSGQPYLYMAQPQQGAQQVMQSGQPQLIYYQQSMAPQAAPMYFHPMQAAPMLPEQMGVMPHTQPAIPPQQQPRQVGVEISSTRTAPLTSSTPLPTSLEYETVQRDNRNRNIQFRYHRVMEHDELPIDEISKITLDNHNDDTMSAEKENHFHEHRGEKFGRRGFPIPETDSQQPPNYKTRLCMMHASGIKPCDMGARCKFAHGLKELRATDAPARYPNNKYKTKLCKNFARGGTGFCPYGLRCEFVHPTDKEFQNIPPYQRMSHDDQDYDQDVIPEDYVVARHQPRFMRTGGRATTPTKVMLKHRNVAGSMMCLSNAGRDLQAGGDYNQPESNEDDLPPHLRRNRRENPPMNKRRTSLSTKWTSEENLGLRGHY
# BCLXL inh = Bcl-xL (human) inhibition. Q07817. GST-Bcl-xL / FITC-Bim BH3 peptide fluorescence polarization. inhibition, % at 10.9 µM. actives 0.7% (n = 320,000);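 active = inhibition above the mean of all tested compounds plus 3 SD, cutoff set per campaign, cut at about 30% in these data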;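 note: inhibitors lower millipolarization by displacing the labeled peptide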
# MCL1-BIM inh = disrupts human MCL1 binding to BIM-BH3 peptide. Q07820. GST-MCL1 / FITC-Bim-BH3 fluorescence polarization. inhibition, % at 10.9 µM. actives 0.68% (n = 320,000). AID 2057;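 active = inhibition above the mean inhibition of all tested compounds plus 3 SD, set per campaign, cut at about 40% in these data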;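 note: higher means more loss of mP so more displacement of Bim peptide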
# EBV gp42 inh = EBV gp42 inhibition; Q1HVG2; Fluorescence polarization binding assay, mP read-out; inhibition, % (tested at 21.74 µM); actives 0.42% (n = 220,000); in the data active = inhibition above about 50%
# GLD-1 RNA inh = GLD-1-TGE RNA interaction inhibition (C. elegans). AID 2280. purified GLD-1 + fluorescein TGE RNA, fluorescence polarization. Q17339. actives 0.44% (n = 320,000). inhibition, % at 5.96 µM;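 active = percent inhibition above a per-plate cutoff, the plate mean of test compounds plus 3 SD, cut at about 30% in these data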
# BCLXL inh confirm = counter-screen for MCL1 inhibitors: confirmation of human Bcl-xL inhibitors. inhibition, % at 10.9 µM. GST-Bcl-xL / FITC-Bim BH3 peptide FP binding. shares compounds with MCL1-BIM inh. AID 2166. actives 54% (n = 1,700);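 active = inhibition above a cutoff equal to the mean inhibition of all tested compounds plus 3 SD, cut at about 30% in these data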
# MCL1 inh confirm = confirmation of human MCL1 and BIM-BH3 interaction inhibitors. GST-MCL1 / FITC-Bim-BH3 fluorescence polarization. actives 61% (n = 1,700). inhibition, % at 10.9 µM. shares compounds with MCL1-BIM inh;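 active = inhibition above the average of all tested compounds plus 3 SD, cut at about 40% in these data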
# A number is an active result; 0 = inactive; ? = inconclusive; - = not tested or not shown; + = active, no number.
SMILES,MEX-5 binding,BCLXL inh,MCL1-BIM inh,EBV gp42 inh,GLD-1 RNA inh,BCLXL inh confirm,MCL1 inh confirm
Cc1nn(C)cc1CN(C)S(=O)(=O)c1cccc([N+](=O)[O-])c1,0,0,0,0,0,-,-
CC(C)OCCCn1c(=N)c(C(N)=S)cc2c(=O)n3ccccc3nc21,0,83,82,0,0,70,86
O=C(O)CC/C(=N/NC(=O)c1cccs1)c1ccccc1,0,0,0,0,0,-,-
COc1ccccc1OCC(=O)N(Cc1nnc(-c2ccccc2Cl)o1)C1CC1,0,0,0,-,0,-,-
CC(NC(=O)C1CCCN(C(=O)N(C)C)C1)c1ccccc1 (stereo unspecified),0,0,0,0,0,-,-
COc1ccc(N/C(=C(/C(Cl)=C(Cl)Cl)[N+](=O)[O-])n2nnc3ccccc32)cc1OC,0,97,104,0,37,0,0
C=CCn1c(C)cc(C(=O)CSc2n[nH]c(N)n2)c1C,0,0,46.9,0,0,0,0
CNc1cccccc1=S,0,54,78,0,0,0,0
CCn1nc(C)c(/C=C2\CCCC3=C2OC(N)=C(C#N)C3c2c(C)nn(CC)c2C)c1C (stereo unspecified),?,76,72,0,53,70,85
c1ccc2sc(NCC3CCCO3)nc2c1 (stereo unspecified),0,0,0,0,0,-,-
CCCCCn1c(N)c(-c2nc3ccccc3s2)c2c([N+](=O)[O-])nn(CC)c(=O)c21,0,0,0,0,0,-,-
O=C(CCN1C(=O)/C(=C\c2ccco2)SC1=S)Nc1ccc(C(=O)O)c(O)c1,?,31,64,-,0,0,0
CC1CCCN(CC(O)COc2ccc(S(=O)(=O)N3CCCC3)cc2[N+](=O)[O-])C1 (stereo unspecified),-,0,54,-,0,0,0
NC(=S)n1[nH]c(-c2ccc([N+](=O)[O-])cc2)c(N=Nc2ccccc2[N+](=O)[O-])c1=O,-,-,-,0,-,-,-
CCOC(=O)c1cnc2cc(C)ccn2c1=O,0,0,0,0,0,-,-
CCCCCCCCCCCC1=C(O)C(=O)C=C(O)C1=O,0,0,52,-,0,46,76
O=c1[nH]c(=S)ccn1C1OC(CO)C(O)C1O (stereo unspecified),0,0,0,-,0,-,-
Cn1c(N)c(C(=O)COC(=O)c2cc(-c3ccco3)nc3ccccc23)c(=O)n(C)c1=O,0,-,-,0,-,-,-
CC1C(=O)C(C)C(c2cccc(Br)c2)NC1c1cccc(Br)c1 (stereo unspecified),0,0,0,-,0,-,-
CCOC(=O)C(C(=O)OCC)c1cc(Br)c2noc3c2c1C(=O)c1ccccc1-3,-32,176,196,133,171,145,148
CC1(O)C(=O)C=C2C=C(c3ccc(C#N)cc3)OC=C2C1=O (stereo unspecified),0,0,47,-,0,0,40
Cc1ccc(N=Nc2[nH]c3ccccc3c2O)cc1,-61,101,109,100,67,83,81
COc1cccc(N=C2NC(=O)/C(=C/c3cc([N+](=O)[O-])ccc3O)S2)c1,0,0,0,-,0,-,-
Cc1ccccc1Nc1cc2ccccc2c(=O)[nH]1,0,82,81,0,50,85,93
CCc1cccc(NC(=O)CCNS(=O)(=O)c2ccc3c(c2)oc(=O)n3C)c1,0,0,0,-,0,-,-
SMILES,MEX-5 binding,BCLXL inh,MCL1-BIM inh,EBV gp42 inh,GLD-1 RNA inh,BCLXL inh confirm,MCL1 inh confirm
Cc1ccc(C(=O)Nc2nnc(CC(=O)N/N=C/c3ccc(O)c(O)c3)s2)cc1,0,0,76.0,-,0,51.0,79.6
CC(C)CN(C(=O)C1COc2ccccc2O1)c1c(N)n(CC(C)C)c(=O)[nH]c1=O (stereo unspecified),-,0,0,-,0,-,-
COc1ccc(Br)cc1/C=c1\sc2nc(-c3ccco3)nn2c1=O,0,40,80,-,0,0,50
CCc1ccc(CNC(=O)CCn2ccc3cc(S(=O)(=O)N4CCCC4)ccc32)cc1,0,0,0,-,0,-,-
C[C@@H](NC(=O)[C@@H]1Cc2ccccc2CN1C(=O)OC(C)(C)C)C(=O)NCC1CCCO1 (stereo partly specified),0,0,0,-,0,-,-
CCCOc1ccc(S(=O)(=O)N2CCCC2)cc1[N+](=O)[O-],0,0,0,0,0,-,-
COc1ccc(NC(=O)CN(C)C(=O)c2cccc(-n3cccc3)c2)cc1,0,0,48,-,0,0,0
CCN(CC)C(=O)CSc1nnc2nnc3cc(OC)ccc3n12,-77,138,148,124,120,124,159
N#CCSc1ccc(-c2nc3ccccc3[nH]2)cn1,0,0,0,0,0,-,-
CSc1ncccc1C(=O)NC(C)C1CC2CCC1C2 (stereo unspecified),0,0,0,0,0,-,-
Nc1ccc(-c2cnc3ccccc3n2)cc1,0,0,0,-,0,-,-
COc1ccccc1CN=c1c([N+](=O)[O-])nn(-c2ccc3c(c2)OCCO3)n1O,0,0,0,0,0,-,-
COc1ccccc1NC(=O)CC(NC1CCCCC1)C(=O)O (stereo unspecified),0,0,62,0,0,0,0
O=C(CN1CCOCC1)NNC(=S)Nc1ccc(Cl)cc1,0,0,55,0,0,0,0
COc1ccc(C(C)=O)c2c(O)cccc12,0,0,0,0,0,-,-
O=C(CCN1C(=O)/C(=C/c2ccco2)SC1=S)Nc1ccc(C(=O)O)c(O)c1,0,0,65,-,0,32,54
Cc1cc(C)c2cc3c(ccn3C3OC[C@H](O)[C@H](O)[C@H]3O)cc2n1 (stereo partly specified),0,88,100,94,0,72,86
CCOC(=O)c1cc2c(=O)n3ccccc3nc2n(Cc2ccco2)c1=NC(=O)c1ccc(OC)cc1,0,0,41,0,0,0,0
COc1ccc(NC(=O)c2cccc(S(=O)(=O)N3CCc4ccccc43)c2)cn1,0,60.7,60.4,0,49.5,45.6,57.9
CC(C)OCCCn1c(=NC(=O)c2cccs2)c(C#N)cc2c(=O)n3ccccc3nc21,?,106,114,0,58,0,0
CN(C)c1ccc(C(=O)C(O)c2ccc(C(C)(C)C)cc2)cc1 (stereo unspecified),0,0,0,0,0,-,-
C[C@H]1C=C(C(=O)NCc2nc3ccccc3[nH]2)O[C@@H](OCCCCO)C1,0,0,0,-,0,-,-
CCOC(=O)C1CCCN(CC(=O)N(C)c2c(N)n(Cc3ccccc3)c(=O)[nH]c2=O)C1 (stereo unspecified),-,-,-,-,0,-,-
CN(C)CCNC(=O)c1csc(Nc2cccc3ccccc23)n1,0,0,0,-,0,-,-
Cc1noc(C)c1COc1ccc(C(=O)NNC(=O)c2ccccc2O)cc1,0,0,0,-,0,-,-
